Results on 40 molecules are retold here after the supplement of paper PMC12067926.

The structures appear in SMILES notation. Values without a mark were called inactive.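 Rule for the calls: active = growth AUC significantly below the DMSO wells by Dunnett test; inactive = the rest.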

This assay has as its system Carnobacterium 1 (Carnobacterium gallinarum). In words: relative growth (AUC of 72 h growth curve relative to DMSO control, dAUC) (ratio); higher = more growth (less inhibition), active = hit call of the paper. The conditions noted are these: 20 µM. The procedure: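 Environmental bacterial isolates (Iceland stream sediment and Silwood Park soil) and whole stream-sediment communities were grown in LB from a 1:100 dilution with each pesticide at 20 µM (1% DMSO). A600 was read hourly for 72 h and the area under a spline-fitted growth curve (AUC) was computed. dAUC is the mean AUC of 3 biological replicates divided by the mean AUC of the DMSO controls. Significance was tested by Dunnett's test against the DMSO control.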
As to `CC(C)N(C)S(=O)(=O)NC(=O)c1cc(-n2c(=O)cc(C(F)(F)F)n(C)c2=O)c(F)cc1Cl`, the relative growth was 1.22.

Regarding `CCCCC(C#N)(Cn1cncn1)c1ccc(Cl)cc1` (stereo not given), the relative growth is 0.998.

As for `COc1ncc(F)c2nc(S(=O)(=O)Nc3c(F)cccc3F)nn12`, the relative growth was 1.1. For the molecule `C[C@@H]1[C@@H](c2ccc(Cl)cc2)SC(=O)N1C(=O)NC1CCCCC1`, the relative growth was 0.881. As for `CC(C1CC1)C(O)(Cn1cncn1)c1ccc(Cl)cc1` (stereo not given), the figure is 1.34. Take `Cc1cc(C(F)(C(F)(F)F)C(F)(F)F)ccc1NC(=O)c1cccc(I)c1C(=O)NC(C)(C)CS(C)(=O)=O`: the relative growth was 0.956. As for `COP(=S)(OC)Oc1nc(Cl)c(Cl)cc1Cl`, the figure is 0.447; as for `O=C(Nc1ccccc1-c1ccc(Cl)cc1)c1cccnc1Cl`, 0.968; as for `COP(=S)(OC)Oc1ccc(SC)c(C)c1`, 1.08. As for `CCOP(=S)(OCC)Oc1nc(Cl)c(Cl)cc1Cl`, the relative growth is 1.1. With `CCCSP(=O)(OCC)Oc1ccc(Br)cc1Cl` (stereo not given), the relative growth is 0.842. Under `N#Cc1sc2c(=O)c3ccccc3c(=O)c=2sc1C#N` stands 0.62; under `CCCCN(CCCC)SN(C)C(=O)Oc1cccc2c1OC(C)(C)C2`, 1.51; under `N#Cc1c[nH]cc1-c1cccc2c1OC(F)(F)O2`, 1.07.

`CC(COc1ccc(Oc2ccccc2)cc1)Oc1ccccn1` (stereo not given): the relative growth was 1.38. Under `CN/C(=N/CC1CCOC1)N[N+](=O)[O-]` (stereo not given) stands 1.46; under `CSc1nc(NC(C)C)nc(NC(C)C)n1`, 0.71. As for `CC1(C)C(C=C(Cl)Cl)C1C(=O)OC(C#N)c1cccc(Oc2ccccc2)c1` (stereo not given), the figure is 1.32; as for `COP(=O)(OC)OC=C(Cl)Cl`, 0.961; as for `CC1(C)C(C=C(Cl)Cl)C1C(=O)OC(C#N)c1ccc(F)c(Oc2ccccc2)c1` (stereo not given), 0.865. Under `Cc1cc(C2CC2)nc(Nc2ccccc2)n1` stands 0.909; under `CNC(=O)/C=C(\C)OP(=O)(OC)OC`, 0.926.

Take `CCCCc1c(C)nc(NCC)nc1OS(=O)(=O)N(C)C`: the relative growth is 0.861. For `Cc1ccc(/N=C/N(C)/C=N/c2ccc(C)cc2C)c(C)c1`, the relative growth was 1.24.

On to `CO/N=C(/C(=O)OC)c1ccccc1CO/N=C(\C)c1cccc(C(F)(F)F)c1`, for which the relative growth is 0.975. Under `CCSC(C)CC1CC(=O)C(/C(CC)=N/OC/C=C/Cl)=C(O)C1` (mixture of isomers) stands 1.27; under `CC1(C)C(C=C(Cl)Cl)C1C(=O)OCc1cccc(Oc2ccccc2)c1` (stereo not given), 0.871.

Consider `N#Cc1nn(-c2c(Cl)cc(C(F)(F)F)cc2Cl)c(N)c1[S+]([O-])C(F)(F)F` (stereo not given), for which the relative growth is 0.821. Under `CC1=NNC(=O)N(/N=C/c2cccnc2)C1` stands 1.3; under `C#CCN1C(=O)COc2cc(F)c(N3C(=O)C4=C(CCCC4)C3=O)cc21`, 0.92. In the case of `CO/C=C(/C(=O)OC)c1ccccc1COc1cccc(C(F)(F)F)n1`, the relative growth is 0.98. In the case of `C[N+](C)(C)CCCl`, the relative growth was 1.05. `COC(=O)N(OC)c1ccccc1COc1ccn(-c2ccc(Cl)cc2)n1`: the relative growth is 1.36. Under `CCOc1ccc(C(C)(C)COCc2cccc(Oc3ccccc3)c2)cc1` stands 0.99. Under `O=C1C=C(N(Cc2ccc(Cl)nc2)CC(F)F)CO1` stands 1.06; under `CC(C)N(C(=O)COc1nnc(C(F)(F)F)s1)c1ccc(F)cc1`, 1.04; under `CCOC(=O)OC1=C(c2cc(C)ccc2C)C(=O)N[C@]12CC[C@@H](OC)CC2`, 1.17. In the case of `COc1cccc(C(=O)NN(C(=O)c2cc(C)cc(C)c2)C(C)(C)C)c1C`, the relative growth was 0.863. In the case of `Cc1cc(C)c(C2=C(OC(=O)CC(C)(C)C)C3(CCCC3)OC2=O)c(C)c1`, the relative growth is 1.01. As for `COC(=O)Nc1nc2ccccc2[nH]1`, the figure is 1.1.
